This is a sample that favours compounds with a hit; in the whole collection about 20% have one here.
Pf growth 48h: P. falciparum growth inhibition at 48 hours (one generation); 310,000 tested, 5.9% active; P. falciparum luciferase growth in erythrocytes, 48 h; Potency, µM (top dose mostly 28.7 µM), without a hit: at the highest dose activity change, negative = inhibition, actives largely listed as inhibitors; AID 504832; also: potency is read from the fitted curve at half-maximal effect; % is scaled to controls: 0 for no effect and ±100 for the full control effect
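Parasite viability was followed by luminescence of a genomically integrated firefly luciferase. Cultures held 0.1% parasitemia at 2% hematocrit (final), incubated under 5% CO2 at 37 C.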
CHX counter: counter-screen hit for Shiga toxin inhibitors, cycloheximide; 300,000 tested, 12% active; max response, %; cell reporter, cycloheximide protein synthesis inhibition counterscreen; in the data active = max response mostly above about 13%, no sharp cut-off; inactive = mostly below about 14%; also: read at 38.3 µM for the half of the compounds with a filed dose; 0% is about no effect
Shiga inhibitor: Shiga toxin inhibition; Vero cells, Shiga toxin protein synthesis inhibition reporter; inhibition, % at 38.7 µM; 290,000 tested, 9.2% active; AID 2315; in the data active = inhibition mostly above about 28%, no sharp cut-off; inactive = mostly below about 43%; also: 0% is about no effect
HCMV antiviral: inhibitors of human cytomegalovirus; 410,000 tested, 4.5% active; HFF cells, HCMV-luciferase reporter, 72 h; stronger effect = lower value; activity change, negative = inhibition, % at 57.5 µM; in the data active = activity change below about -60%; inconclusive = no clear call, values can overlap the other calls; inactive = above about -39%; also: % is scaled to controls: 0 for no effect and ±100 for the full control effect
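Two-dose cell screen: HFF monolayers treated with compounds and infected with luciferase-expressing HCMV at 1 PFU/cell, 72 h at 37C, then lysed for luciferase measurement.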
Pf growth 96h: inhibits malaria parasite growth, 96 h. P. falciparum luciferase reporter growth, 96 h. Potency, µM (series often up to 28.7 µM), for the others: top-dose activity change, negative = inhibition, hits mostly inhibitors. 320,000 tested, 6.9% active; also: potency is read from the fitted curve at half-maximal effect; % is scaled to controls: 0 for no effect and ±100 for the full control effect
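Readout is luminescence from an integrated firefly luciferase in P. falciparum. Red cells, 2% hematocrit and 0.05% parasitemia final, were cultured with compound through two parasite generations (96 hours) at 37 C, 5% CO2.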
The depositor's hits bear a star; i = inactive; u = inconclusive; x = no result given; + = active, no number. Unless noted, calls follow the shape of the dose curve; as a rule, active = well fitted inhibition curve with a large enough effect; inconclusive = small, poorly fitted or top-dose-only effect, or another doubt; inactive = no such curve, though single readings can be large or run the other way.

SMILES | Pf growth 48h | CHX counter | Shiga inhibitor | HCMV antiviral | Pf growth 96h
CCN(C(=O)COC(=O)C1CCN(S(=O)(=O)c2ccc3c(c2)OCCO3)CC1)C1CCCCC1 | -10% | x | x | -21 | u
Cc1cc(C(=O)CSc2cccc[n+]2[O-])c(C)n1-c1ccc(OC(F)F)cc1 | -29% | 54* | 59* | -73* | u
Cc1nn(-c2ccccc2)c(Cl)c1/C=N/NC(=O)c1ccn[nH]1 | 129% | 21* | 34 | 121 | -13%
COc1ccccc1C(=O)OCC(=O)NC1CCCC1 | 2% | 61* | 64* | 9 | 10%
O=C(CNC(=O)c1ccccc1F)c1ccccc1 | 152% | 34* | 42 | 27 | -8%
N#CCCN/N=C(/Cc1nc2ccccc2[nH]1)c1cccc(Cl)c1 | 10µM* | 43* | 99* | 92 | x
COCCNC(=O)C(c1ccc(C)cc1)N(C(=O)CCC(=O)Nc1ccccn1)c1ccc(F)cc1 (configuration not stated) | 0% | -5 | 10 | -1 | -14%
COC(=O)c1ccc(OC(=O)c2ccc(OCc3c(C)noc3C)c(OC)c2)cc1 | 15% | 2 | -5 | x | 10µM*
CCC(c1nnnn1Cc1cccs1)N1CCN(c2nc3ccccc3s2)CC1 (configuration not stated) | 9.3µM* | -3 | 12 | u | u
Cc1ccc(NC(=O)CCNS(=O)(=O)c2cccs2)cc1F | 58% | 26* | 70* | 18 | -7%
CCCOc1ccc(C(C)=O)cc1CSc1nc(O)cc(=O)[nH]1 | x | 9 | 2 | -18 | 0.93µM*
COc1ccc(C(=O)NCC(c2ccccc2)N2CCCC2)cc1S(=O)(=O)N1CCOCC1 (configuration not stated) | u | x | x | 10 | u
Cc1ccc(-n2ncc3c2CCCC3NC(=O)CCN2CCCC2=O)cc1C (configuration not stated) | -9% | -3 | 3 | -34 | u
COc1ccc(NC(=O)CN(C)C(=O)c2cc(-c3ccccc3)nc3ccccc23)cc1 | u | x | x | -17 | -1%
Nc1nc(NCc2ccco2)nc(NCCO)c1[N+](=O)[O-] | u | -2 | -5 | 16 | u
Cc1nc2ccc(NS(=O)(=O)c3ccc(F)c(C)c3)cc2[nH]1 | -8% | -1 | -10 | -60* | 58%
COc1ccc2nc(N=NC3=C(O)CC(C)(C)CC3=O)sc2c1 | 68% | 28* | 44 | -95* | 93%
OC(COCc1cccs1)CN1CCCCCC1 (configuration not stated) | 13µM* | 7 | 1 | 2 | 5%
CCNC(=S)NNC(=O)c1ccc(S(=O)(=O)NCc2ccco2)cc1 | x | x | x | -100* | x
O=C(c1ccccc1)c1ccc(OC(=O)C2CCCCC2)cc1 | -5% | 0 | 2 | 9 | -29%
COc1ccc(C(=O)CC(Nc2ccc([N+](=O)[O-])cc2)c2ccc(Cl)cc2)cc1 (configuration not stated) | 3.3µM* | 10* | 14 | -88* | 9.3µM*
Cc1ccc(S(=O)(=O)N(C)c2cccc3c2S(=O)(=O)N([C@H](C)c2ccccc2)C[C@@H](COCc2ccccc2)O3)cc1 | x | x | x | -65* | x
CN(C)c1ccc(CNc2ncc(Br)cc2Br)cc1 | 44% | 34* | 66* | -6 | 160%
COc1ccc(NS(=O)(=O)c2ccc3c(c2)OCCO3)cc1OC | 24% | -3 | -2 | -75* | u
CC(=O)Nc1cccc(C(=O)/C=C/c2ccco2)c1 | u | 43* | 49* | -17 | u
SMILES | Pf growth 48h | CHX counter | Shiga inhibitor | HCMV antiviral | Pf growth 96h
NC(=O)c1sc2nc(-c3ccco3)ccc2c1N | 148% | 37* | 110* | 16 | 260%
CCOc1cc(CNS(=O)(=O)c2ccc3c(c2)CC(=O)N3C)cc(OCC)c1OCC | -29% | -4 | -7 | -18 | 11%
Cc1ccc(Oc2ccc(OCC(=O)NC(CC(C)C)C(=O)O)cc2)cc1 (configuration not stated) | -16% | 1 | -5 | -65* | 25%
Cc1ccccc1CC(=O)N1CCCC1 | -14% | -7 | -10 | -7 | u
CCn1cc(C(=O)NCc2ccncc2)c(=O)c2cc(F)c(N3CCN(C(=O)c4ccco4)CC3)cc21 | 6.6µM* | -3 | 24 | -18 | 10µM*
Cc1cccc(Oc2nc3ccccn3c(=O)c2/C=C(\C#N)C(=O)NC2CCS(=O)(=O)C2)c1C (configuration not stated) | u | -8 | -7 | -96* | u
O=C1CSC(c2ccccc2)N1CC(O)c1ccc([N+](=O)[O-])cc1 (configuration not stated) | -10% | 6 | 4 | -29 | i
CC(=O)c1cccc(NC(=O)c2cc(-c3ccncc3)nc3ccccc23)c1 | 12µM* | x | x | 5 | u
CCO[C@H]1OC(C(=O)N2CCCCCCC2)=C[C@@H](c2csc3ccccc23)[C@@H]1CCCO | 15% | 0 | 17 | -7 | u
CN1CCC(N(C)C(=S)Nc2ccc(SC(F)F)cc2)CC1 | -12% | 24* | + | -34 | -21%
COc1ccccc1CN1C(=O)C(=O)c2cccc(C)c21 | x | x | x | 51 | x
Nc1c(Cl)cnn(-c2ccccc2)c1=O | x | x | x | 18 | x
O=C(NCc1cccs1)c1cc(-c2cccs2)on1 | 146% | 41* | 87* | 51 | 0%
COc1ccc(-c2noc(C3CCCN(C(=O)c4ccccc4C)C3)n2)cc1 (configuration not stated) | u | 1 | 10 | -39 | u
Cc1ccc(S(=O)(=O)CCC(=O)OCC(=O)Nc2cc(F)ccc2C)cc1 | -3% | x | x | 16 | 12%
COc1ccc(-n2ncc(C(=O)Nc3ccc4c(c3)OCCO4)c2C2CCN(C(=O)OC(C)(C)C)CC2)cc1 | x | x | x | + | x
O=C(Oc1ccc(Nc2ncnc3ccccc23)cc1)c1cccnc1 | 3% | -3 | 37 | 1 | 12µM*
CNC(=S)N1CCC(Cc2ccccc2)CC1 | u | 1 | -10 | 0 | 2%
Cc1ccc(S(=O)(=O)NNC(=O)CCCCC(=O)NNS(=O)(=O)c2ccc(C)cc2)cc1 | -5% | -1 | -12 | -34 | 2%
O=C(Nc1ccc2c(c1)CN(Cc1ccccc1O)CC2)C1CCCO1 (configuration not stated) | u | -3 | -1 | -20 | 3.3µM*
O=C1NC(c2ccccc2Br)=N/C1=C\c1ccco1 | u | 48* | 125* | 2 | 0%
CSc1ncccc1C(=O)Nc1ccc(F)c(F)c1F | 1% | 10 | -14 | u | 59%
CCOc1ccccc1NC(=O)C1CCN(S(=O)(=O)Cc2ccccc2)CC1 | x | x | x | -10 | x
CCOC(=O)N1CCc2c(sc(NCc3cccc(F)c3)c2C(=O)Nc2ccc(OCC)cc2)C1 | x | x | x | -2 | x
CCCCN(C)CCCNC(=O)c1cc(=O)[nH]c2ccc(S(=O)(=O)N3CCCCC3)cc12 | x | x | x | -37 | x
COc1ccc(OCC(=O)Nc2ccc(N3CCN(C(=O)c4ccco4)CC3)cc2)cc1 | 0% | 9 | -7 | u | 20%
Cc1c(CCO)c(=O)[nH]n1S(=O)(=O)c1ccc(Cl)cc1Cl | -9% | -2 | -12 | -16 | 31%
